Reference: PubChem BioAssay (Tox21)
Records with an inconclusive call do not appear. Active and inactive are the calls of the source. Calls follow the shape of the dose curve; as a rule, active = well fitted curve in the direction sought with a large enough effect in the repeat runs; inconclusive = weak or mixed curves; inactive = no such curve, though single readings can be large; an effect the other way counts as inactive or inconclusive.

Columns and labels:
[1] = Human pregnane X receptor (PXR) small molecule agonists, qHTS cell viability counter screen (AID 1346977); also: nearly all actives have a fitted effect of over 50% in size; also: potency is read from the fitted curve at half-maximal effect
Method in brief: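 Readout is CellTiter-Fluor fluorescence from PXR-Luc HepG2 cells. Plated cells rested 5hr, then were treated with compounds for 24hr at 37C and 5% CO2, with reagent present during the last hour.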

[2] = Caspase-3/7 induction in HepG2 cells by small molecules, qHTS assay (AID 1346978); also: nearly all actives have a fitted effect of over 15% in size; also: potency is read from the fitted curve at half-maximal effect
Method in brief: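 Wild-type HepG2 cells, 2,000/well, settled 5 hr at 37 C and 5% CO2, then compound-treated for 17 hr; caspase-3/7 activity read by luminescent Caspase-Glo 3/7 after 30 min at room temperature.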

[3] = Caspase-3/7 induction in CHO-K1 cells by small molecules, qHTS cell viability counter screen (AID 1346979); also: nearly all actives have a fitted effect of over 35% in size; also: potency is read from the fitted curve at half-maximal effect
Method in brief: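 To flag cytotoxic compounds, treated CHO-K1 wild-type cells were given CellTiter-Fluor at 16hr and read fluorescently after 1hr at 37C; the caspase-3/7 luminescence was measured in these same wells.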

[4] = Caspase-3/7 induction in CHO-K1 cells by small molecules, qHTS assay (AID 1346980); also: nearly all actives have a fitted effect of over 15% in size; also: potency is read from the fitted curve at half-maximal effect
Method in brief: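 Wild-type CHO-K1 cells exposed to compounds for 17hr at 37 C, 5% CO2. Caspase-3/7 activity then measured by Caspase-Glo 3/7 luminescence after 30min at room temperature.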

[5] = Caspase-3/7 induction in HepG2 cells by small molecules, qHTS cell viability counter screen (AID 1346981); also: nearly all actives have a fitted effect of over 30% in size; also: potency is read from the fitted curve at half-maximal effect; as to activity change, negative = cytotoxicity: series mostly up to about 92 µM
Method in brief: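 Fluorescence read-out of live-cell protease activity (CellTiter-Fluor) after 1 hr with reagent. This was measured in the same wells as the caspase-3/7 luminescence, on HepG2 cells exposed to DMSO-dissolved compounds for 16 hr at 37 C.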

[6] = molecular target: Nuclear receptor subfamily 1 group I member 2 (Homo sapiens) (UniProt O75469); assay: Human pregnane X receptor (PXR) small molecule agonists, qHTS assay (AID 1346982); also: nearly all actives have a fitted effect of over 35% in size; also: potency is read from the fitted curve at half-maximal effect
Nuclear receptor subfamily 1 group I member 2 (Homo sapiens), sequence (O75469 whole entry, looked up): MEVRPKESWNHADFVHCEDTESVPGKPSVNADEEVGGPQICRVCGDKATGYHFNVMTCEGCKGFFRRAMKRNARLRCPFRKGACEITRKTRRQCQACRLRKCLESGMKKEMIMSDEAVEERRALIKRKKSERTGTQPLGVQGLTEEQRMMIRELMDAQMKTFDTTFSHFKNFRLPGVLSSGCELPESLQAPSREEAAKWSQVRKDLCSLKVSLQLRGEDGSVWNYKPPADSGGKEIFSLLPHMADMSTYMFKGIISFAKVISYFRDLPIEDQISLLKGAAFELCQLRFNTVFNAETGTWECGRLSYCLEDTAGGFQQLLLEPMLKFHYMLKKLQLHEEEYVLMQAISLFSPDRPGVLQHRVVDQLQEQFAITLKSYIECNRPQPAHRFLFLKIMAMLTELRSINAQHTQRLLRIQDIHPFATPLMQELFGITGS
Method in brief: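 HepG2 PXR-Luc reporter line, 5% charcoal-stripped FBS; 5 hr pre-incubation, compound (DMSO) 24 hr at 37 C/5% CO2; ONE-Glo 30 min RT; luminescence read-out.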

[7] = molecular target: Cytochrome P450 2D6 (Homo sapiens) (UniProt P10635); assay: Cytochrome P450 Family 2 Subfamily D Member 6 (CYP2D6) small molecule antagonists: luciferase reporter qHTS assay (AID 1671196); also: nearly all actives have a fitted effect of over 50% in size; also: potency is read from the fitted curve at half-maximal effect; as to activity change, negative = inhibition: series mostly up to about 120 µM
Cytochrome P450 2D6 (Homo sapiens), sequence (P10635 whole entry, looked up): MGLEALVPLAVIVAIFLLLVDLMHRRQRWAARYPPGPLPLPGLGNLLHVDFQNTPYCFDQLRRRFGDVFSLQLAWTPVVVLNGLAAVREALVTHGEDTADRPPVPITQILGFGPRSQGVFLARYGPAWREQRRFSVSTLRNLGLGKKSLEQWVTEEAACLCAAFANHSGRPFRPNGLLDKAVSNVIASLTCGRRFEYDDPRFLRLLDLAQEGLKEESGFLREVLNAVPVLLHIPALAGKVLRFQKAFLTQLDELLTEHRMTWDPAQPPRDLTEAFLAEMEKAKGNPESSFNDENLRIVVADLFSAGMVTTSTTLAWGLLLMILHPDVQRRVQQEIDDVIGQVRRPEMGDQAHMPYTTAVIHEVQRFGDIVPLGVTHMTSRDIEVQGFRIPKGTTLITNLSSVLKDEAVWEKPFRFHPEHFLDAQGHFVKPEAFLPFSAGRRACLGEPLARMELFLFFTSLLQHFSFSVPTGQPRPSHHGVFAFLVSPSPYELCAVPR
Method in brief: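 Luminogenic proluciferin substrate, CYP2D6 enzyme; 10 min RT preincubation with compound, NADPH regeneration system added, 1 h RT. Stop/detection reagent, 20 min RT, luminescence read (RLU). Signal proportional to CYP activity.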

[8] = molecular target: Cytochrome P450 2C9 (Homo sapiens) (UniProt P11712); assay: Cytochrome P450 Family 2 Subfamily C Member 9 (CYP2C9) small molecule antagonists: luciferase reporter qHTS assay (AID 1671198); also: nearly all actives have a fitted effect of over 50% in size; also: potency is read from the fitted curve at half-maximal effect; as to activity change, negative = inhibition: series mostly up to about 120 µM
Cytochrome P450 2C9 (Homo sapiens), sequence (P11712 whole entry, looked up): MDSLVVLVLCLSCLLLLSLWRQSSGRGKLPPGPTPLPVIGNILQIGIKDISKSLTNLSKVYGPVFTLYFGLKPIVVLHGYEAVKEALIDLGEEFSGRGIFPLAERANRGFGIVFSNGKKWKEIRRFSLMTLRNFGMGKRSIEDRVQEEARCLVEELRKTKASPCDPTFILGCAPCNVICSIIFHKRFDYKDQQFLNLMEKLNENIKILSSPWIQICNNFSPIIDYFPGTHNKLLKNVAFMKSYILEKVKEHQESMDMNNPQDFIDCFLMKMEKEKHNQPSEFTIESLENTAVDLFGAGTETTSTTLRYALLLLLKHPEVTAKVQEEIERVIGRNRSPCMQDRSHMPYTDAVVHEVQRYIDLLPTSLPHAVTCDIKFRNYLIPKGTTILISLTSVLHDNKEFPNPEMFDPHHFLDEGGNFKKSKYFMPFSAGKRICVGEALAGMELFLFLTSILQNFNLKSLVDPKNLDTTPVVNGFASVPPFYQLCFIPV
Method in brief: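 P450-Glo proluciferin substrate with CYP2C9 enzyme; 10 min RT preincubation, then NADPH regeneration 1 h at 37C; luciferin detection reagent 20 min RT, luminescence in relative luminescence units.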

[9] = molecular target: Cytochrome P450 1A2 (Homo sapiens) (UniProt P05177); assay: Cytochrome P450 Family 1 Subfamily A Member 2 (CYP1A2) small molecule antagonists: luciferase reporter qHTS assay (AID 1671199); also: nearly all actives have a fitted effect of over 50% in size; also: potency is read from the fitted curve at half-maximal effect; as to activity change, negative = inhibition: series mostly up to about 120 µM
Cytochrome P450 1A2 (Homo sapiens), sequence (P05177 whole entry, looked up): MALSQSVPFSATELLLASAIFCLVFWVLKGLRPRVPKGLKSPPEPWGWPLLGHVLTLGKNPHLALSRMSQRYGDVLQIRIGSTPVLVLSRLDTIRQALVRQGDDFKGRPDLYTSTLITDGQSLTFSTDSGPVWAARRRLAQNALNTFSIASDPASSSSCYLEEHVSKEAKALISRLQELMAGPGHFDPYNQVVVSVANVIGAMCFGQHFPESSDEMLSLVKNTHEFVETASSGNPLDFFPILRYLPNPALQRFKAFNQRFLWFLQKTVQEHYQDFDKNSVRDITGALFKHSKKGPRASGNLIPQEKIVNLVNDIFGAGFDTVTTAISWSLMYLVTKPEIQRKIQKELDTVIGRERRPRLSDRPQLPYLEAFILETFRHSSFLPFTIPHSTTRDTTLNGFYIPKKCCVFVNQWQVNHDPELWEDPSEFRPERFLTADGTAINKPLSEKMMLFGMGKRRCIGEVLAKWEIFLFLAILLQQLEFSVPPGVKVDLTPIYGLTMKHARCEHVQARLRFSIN
Method in brief: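 Luminescence readout (relative luminescence units) after luciferin detection reagent, 20 min RT. Preceded by 1 h room-temperature CYP1A2 reaction with NADPH regeneration solution following 10 min compound preincubation with enzyme and proluciferin substrate. Furafylline positive control.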

[10] = molecular target: Voltage-gated inwardly rectifying potassium channel KCNH2 (Homo sapiens) (UniProt Q12809); assay: Human Ether-a-go-go-Related Gene (hERG) channel small molecule antagonists: fluorescence cell-based qHTS assay (AID 1671200)
Voltage-gated inwardly rectifying potassium channel KCNH2 (Homo sapiens), sequence (Q12809 whole entry, looked up): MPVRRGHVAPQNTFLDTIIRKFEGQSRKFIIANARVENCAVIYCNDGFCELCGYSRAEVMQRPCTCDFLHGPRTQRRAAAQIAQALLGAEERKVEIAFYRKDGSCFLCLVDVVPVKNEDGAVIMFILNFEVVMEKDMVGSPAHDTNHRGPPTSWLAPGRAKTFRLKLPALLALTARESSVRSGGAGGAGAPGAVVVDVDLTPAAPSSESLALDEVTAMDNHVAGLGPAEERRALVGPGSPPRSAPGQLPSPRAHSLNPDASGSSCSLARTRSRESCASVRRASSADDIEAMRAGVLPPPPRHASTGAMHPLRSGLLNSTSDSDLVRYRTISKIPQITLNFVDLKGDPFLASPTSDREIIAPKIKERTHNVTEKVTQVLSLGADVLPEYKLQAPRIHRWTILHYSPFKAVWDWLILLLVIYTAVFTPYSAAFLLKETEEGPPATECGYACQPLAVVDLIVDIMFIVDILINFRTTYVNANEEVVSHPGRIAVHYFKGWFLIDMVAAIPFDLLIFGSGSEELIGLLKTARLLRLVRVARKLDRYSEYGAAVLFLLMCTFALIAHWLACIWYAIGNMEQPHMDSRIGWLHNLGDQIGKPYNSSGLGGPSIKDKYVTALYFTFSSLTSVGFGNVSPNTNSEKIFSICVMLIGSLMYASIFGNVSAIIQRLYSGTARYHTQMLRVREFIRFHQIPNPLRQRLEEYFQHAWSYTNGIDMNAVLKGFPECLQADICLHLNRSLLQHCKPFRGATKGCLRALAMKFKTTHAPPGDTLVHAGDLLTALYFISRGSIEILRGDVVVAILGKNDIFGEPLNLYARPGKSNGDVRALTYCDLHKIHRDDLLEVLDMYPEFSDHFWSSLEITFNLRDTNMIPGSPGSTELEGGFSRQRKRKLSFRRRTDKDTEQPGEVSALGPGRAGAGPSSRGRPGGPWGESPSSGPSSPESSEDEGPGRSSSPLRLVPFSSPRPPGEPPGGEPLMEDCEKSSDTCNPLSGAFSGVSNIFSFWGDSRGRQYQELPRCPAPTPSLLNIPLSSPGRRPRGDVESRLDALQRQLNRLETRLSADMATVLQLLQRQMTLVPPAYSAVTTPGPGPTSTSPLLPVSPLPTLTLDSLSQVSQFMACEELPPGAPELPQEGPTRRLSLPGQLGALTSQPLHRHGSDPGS
Method in brief: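 Measured: Tl+ flux via fluorescence (480/540 nm) in hERG-expressing U2OS cells after 1 h dye loading at room temperature.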

[11] = molecular target: Cytochrome P450 3A4 (Homo sapiens) (UniProt P08684); assay: Cytochrome P450 Family 3 Subfamily A Member 4 (CYP3A4) small molecule antagonists: luciferase reporter qHTS assay (AID 1671201); also: nearly all actives have a fitted effect of over 50% in size; also: potency is read from the fitted curve at half-maximal effect; as to activity change, negative = inhibition: series mostly up to about 120 µM
Cytochrome P450 3A4 (Homo sapiens), sequence (P08684 whole entry, looked up): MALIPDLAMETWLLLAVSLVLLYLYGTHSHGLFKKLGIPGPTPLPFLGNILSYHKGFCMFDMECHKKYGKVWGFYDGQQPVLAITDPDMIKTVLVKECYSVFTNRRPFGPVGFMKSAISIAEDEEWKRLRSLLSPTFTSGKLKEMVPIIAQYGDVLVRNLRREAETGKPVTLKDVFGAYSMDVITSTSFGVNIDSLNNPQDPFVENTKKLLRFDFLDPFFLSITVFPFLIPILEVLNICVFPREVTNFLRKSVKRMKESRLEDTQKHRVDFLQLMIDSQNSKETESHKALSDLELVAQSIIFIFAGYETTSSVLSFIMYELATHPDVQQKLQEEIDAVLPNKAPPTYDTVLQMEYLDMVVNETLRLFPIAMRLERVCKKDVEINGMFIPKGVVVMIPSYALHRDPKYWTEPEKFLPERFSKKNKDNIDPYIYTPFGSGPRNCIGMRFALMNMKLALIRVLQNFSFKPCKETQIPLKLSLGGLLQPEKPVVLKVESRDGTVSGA
Method in brief: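 Setup: enzyme-substrate mix, compound pin transfer, 10 min RT. Reaction: NADPH regeneration solution, 1 h RT. Readout: detection reagent stops turnover, luminescence measured after 20 min, expressed in relative luminescence units.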

[12] = molecular target: Nuclear receptor subfamily 1 group I member 2 (Rattus norvegicus) (UniProt Q9R1A7); assay: Rat pregnane X receptor (rPXR) activation by small molecules, qHTS assay (AID 1346983); conditions: rPXR luciferase reporter cells, One-Glo luminescence, 24 h; max activation: stronger effect = higher value; also: nearly all actives have a fitted effect of over 20% in size
Nuclear receptor subfamily 1 group I member 2 (Rattus norvegicus), sequence (Q9R1A7 whole entry, looked up): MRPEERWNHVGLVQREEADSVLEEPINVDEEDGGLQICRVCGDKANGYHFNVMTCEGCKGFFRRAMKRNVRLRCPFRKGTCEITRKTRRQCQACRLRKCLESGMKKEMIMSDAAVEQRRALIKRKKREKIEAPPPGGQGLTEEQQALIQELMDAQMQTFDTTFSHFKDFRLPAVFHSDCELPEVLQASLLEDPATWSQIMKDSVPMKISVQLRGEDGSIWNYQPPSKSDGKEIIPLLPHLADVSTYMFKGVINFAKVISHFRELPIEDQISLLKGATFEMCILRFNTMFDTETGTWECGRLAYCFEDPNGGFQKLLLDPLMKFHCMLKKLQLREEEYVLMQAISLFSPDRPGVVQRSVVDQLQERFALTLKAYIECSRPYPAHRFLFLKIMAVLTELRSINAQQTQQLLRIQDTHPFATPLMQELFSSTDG
Method in brief: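 Cell-based rPXR activation assay: rPXR cells, 2,000 per well, rested 5hr at 37 C, then exposed to compounds in DMSO for 24 hr at 37 C. Luciferase activity read by One-Glo luminescence after 30 min at room temperature.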

[13] = molecular target: Nuclear receptor subfamily 1 group I member 2 (Homo sapiens) (UniProt O75469); assay: CYP3A4 induction through human pregnane X receptor (PXR) by small molecules, qHTS assay (AID 1346984); also: nearly all actives have a fitted effect of over 40% in size
Method in brief: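 HepG2-derived DPX-2 line carrying PXR plus a CYP3A4-promoter luciferase reporter; cells plated 5 hr, compound-exposed 24 hr at 37C. CYP3A4 activity probed with 3uM (final) Luciferin-IPA for 3hr, then luciferase read after One-Glo.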

[14] = molecular target: Nuclear receptor subfamily 1 group I member 2 (Homo sapiens) (UniProt O75469); assay: Human pregnane X receptor (PXR) activation by small molecules, qHTS assay (AID 1346985); also: nearly all actives have a fitted effect of over 40% in size
Method in brief: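 DPX-2 cells (HepG2 co-transfected with a PXR response element and a CYP3A4-promoter luciferase construct) were seeded at 2,000 per well, rested 5 hr at 37C, then exposed to DMSO-dissolved compounds for 24 hr. Activation was read as luciferase luminescence.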

[15] = molecular target: Cytochrome P450 2C19 (Homo sapiens) (UniProt P33261); assay: Cytochrome P450 Family 2 Subfamily C Member 19 (CYP2C19) small molecule antagonists: luciferase reporter qHTS assay (AID 1671197); also: nearly all actives have a fitted effect of over 65% in size; also: potency is read from the fitted curve at half-maximal effect; as to activity change, negative = inhibition: series mostly up to about 120 µM
Cytochrome P450 2C19 (Homo sapiens), sequence (P33261 whole entry, looked up): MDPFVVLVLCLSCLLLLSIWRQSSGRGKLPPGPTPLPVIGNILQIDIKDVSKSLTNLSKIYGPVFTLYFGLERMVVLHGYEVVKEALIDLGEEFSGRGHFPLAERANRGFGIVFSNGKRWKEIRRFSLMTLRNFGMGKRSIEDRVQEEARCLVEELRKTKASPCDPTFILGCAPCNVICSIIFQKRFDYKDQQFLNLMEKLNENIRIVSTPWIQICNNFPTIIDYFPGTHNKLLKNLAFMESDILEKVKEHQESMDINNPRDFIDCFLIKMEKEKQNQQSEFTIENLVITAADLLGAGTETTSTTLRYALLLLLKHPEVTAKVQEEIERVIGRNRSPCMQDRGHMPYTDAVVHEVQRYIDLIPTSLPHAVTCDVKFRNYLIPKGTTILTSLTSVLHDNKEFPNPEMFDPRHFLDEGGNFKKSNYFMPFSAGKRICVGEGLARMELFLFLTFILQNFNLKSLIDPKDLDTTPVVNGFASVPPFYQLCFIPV
Method in brief: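 Compounds were tested on CYP2C19 activity via proluciferin conversion to luciferin. The 37C, 1 h reaction followed NADPH addition; detection reagent stopped it.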
% is scaled to controls: 0 for no effect and ±100 for the full control effect.

CCN(CC)CCNc1ccc(CNC=O)c2sc3ccc(OC)cc3c(=O)c12
active: Potency [1] 9.69 µM | Potency [2] 61.1 µM | Potency [3] 6.11 µM | Potency [4] 30.6 µM | Potency [5] 9.69 µM | Potency [7] 6.33 µM | Potency [8] 31.7 µM | Potency [9] 22.4 µM | Potency [11] 20 µM
inactive: Potency [6] | Potency [10]

Nc1c(CC(=O)O)cccc1C(=O)c1ccc(Br)cc1
inactive: Potency [1] | Potency [2] | Potency [3] | Potency [4] | Potency [5] | Potency [6] | max activation [12] -2.12% | Potency [13] | Potency [14] | Potency [15] | Potency [8] | Potency [9] | Potency [10] | Potency [11]

CCCCCCc1ccc(-c2ccc(C#N)cc2)cc1
active: Potency [7] 39.2 µM | Potency [15] 44 µM
inactive: Potency [1] | Potency [2] | Potency [3] | Potency [4] | Potency [5] | Potency [6] | Potency [11]

NCCCN1CCOCC1
active: Potency [7] 35.5 µM
inactive: Potency [1] | Potency [2] | Potency [3] | Potency [4] | Potency [5] | Potency [6] | Potency [15] | Potency [9] | Potency [10] | Potency [11]

O=S(=O)(Oc1ccc(Cl)cc1)c1ccccc1
active: Potency [6] 54.5 µM | Potency [7] 31.7 µM | Potency [15] 0.894 µM | Potency [8] 31.7 µM | Potency [9] 5.64 µM
inactive: Potency [1] | Potency [2] | Potency [3] | Potency [4] | Potency [5] | Potency [10] | Potency [11]

C=C(C)C(=O)OCCOCC
inactive: Potency [1] | Potency [2] | Potency [3] | Potency [4] | Potency [5] | Potency [6] | Potency [10] | Potency [11]
active: Potency [7] 31.9 µM | Potency [15] 80 µM

CCCCC(CC)CN1C(=O)C2C3C=CC(C3)C2C1=O (centres undefined)
active: Potency [6] 27.3 µM | Potency [7] 31.7 µM | Potency [15] 3.56 µM | Potency [8] 7.96 µM | Potency [9] 17.8 µM | Potency [11] 1 µM
inactive: Potency [1] | Potency [2] | Potency [3] | Potency [4] | Potency [5]

N=c1ccn2c(n1)O[C@H]1[C@H](O)[C@@H](CO)O[C@H]12
inactive: Potency [1] | Potency [2] | Potency [3] | Potency [4] | Potency [5] | Potency [6] | max activation [12] 4.22% | Potency [14] | Potency [15] | Potency [8] | Potency [10] | Potency [11]

CC1CCC(=O)C1=O (centres undefined)
inactive: Potency [1] | Potency [2] | Potency [3] | Potency [4] | Potency [5] | Potency [6] | Potency [7] | Potency [15] | Potency [8] | Potency [9] | Potency [10] | Potency [11]

CC(CC=O)c1ccccc1 (centres undefined)
inactive: Potency [1] | Potency [2] | Potency [3] | Potency [4] | Potency [5] | Potency [7] | Potency [10]
active: Potency [6] 61.1 µM | Potency [15] 15.9 µM | Potency [8] 31.7 µM | Potency [11] 20 µM

C[N+]1(C)CCC(OC(=O)C(O)(c2ccccc2)C2CCCC2)C1 (centres undefined)
inactive: Potency [1] | Potency [2] | Potency [3] | Potency [4] | Potency [5] | Potency [6]

CC(C)Cc1ccc(C(C)C(=O)OCc2ccccn2)cc1 (centres undefined)
active: Potency [15] 7.76 µM | Potency [8] 7.76 µM | Potency [9] 32.3 µM
inactive: Potency [1] | Potency [2] | Potency [3] | Potency [4] | Potency [5] | Potency [6]

C/C=C/C(=O)CC
inactive: activity change, negative = cytotoxicity [1] -29.3% [at 19 µM] | caspase activation [2] 0.108% [at 19 µM] | activity change, negative = cytotoxicity [3] 0.0214% [at 19 µM] | caspase-3/7 activation [4] 1.13% [at 19 µM] | activity change, negative = cytotoxicity [5] -1.71% [at 19 µM] | activity change, negative = inhibition [7] 0.0645% [at 23.6 µM] | Potency [15] | activity change, negative = inhibition [8] -11% [at 23.6 µM] | activity change, negative = inhibition [10] 2.39% [at 15.8 µM]
active: Potency [6] 10.5 µM

NCc1ccccc1Sc1ccccc1CO
inactive: Potency [1] | Potency [2] | Potency [3] | Potency [4] | Potency [5] | Potency [6] | max activation [12] -1.62% | Potency [13] | Potency [14] | Potency [10]
active: Potency [7] 7.76 µM | Potency [15] 21.9 µM | Potency [8] 9.77 µM

Nc1ncn([C@H]2C[C@H](O)[C@@H](CO)O2)c(=O)n1
inactive: Potency [1] | Potency [2] | Potency [3] | Potency [4] | Potency [5] | Potency [6] | max activation [12] 10.4% | Potency [13] | Potency [14] | Potency [7] | Potency [15] | Potency [8] | Potency [9] | Potency [10] | Potency [11]

O=C1C(O)=C(O)C(=O)C(O)=C1O
inactive: Potency [1] | Potency [2] | Potency [3] | Potency [4] | Potency [5] | Potency [6] | max activation [12] -2.91% | Potency [13] | Potency [14] | Potency [7] | Potency [15] | Potency [8] | Potency [10] | Potency [11]

O=C(O)CNCC(=O)O
inactive: activity change, negative = cytotoxicity [1] 4.27% [at 8.39 µM] | caspase activation [2] 2.93% [at 8.39 µM] | activity change, negative = cytotoxicity [3] 0.398% [at 8.39 µM] | caspase-3/7 activation [4] 0.331% [at 8.39 µM] | activity change, negative = cytotoxicity [5] 1.14% [at 8.39 µM] | activation [6] -2.51% [at 8.39 µM] | activity change, negative = inhibition [7] -0.567% [at 10.5 µM] | activity change, negative = inhibition [8] -0.595% [at 10.5 µM] | activity change, negative = inhibition [10] 4.26% [at 6.97 µM] | activity change, negative = inhibition [11] 0.283% [at 10.5 µM]

Nc1ccccc1S(=O)(=O)c1ccccc1
inactive: Potency [1] | Potency [2] | Potency [3] | Potency [4] | Potency [5] | Potency [7] | Potency [15] | Potency [8] | Potency [10]
